The supplement of paper PMC6555819

Assays:
Assay in all cases: PBM binding z-score (relative to random genomic background probes); higher = stronger binding; sequences stand for … in GC…GCGATTGACAGCGTAGAATGAAGG
[1] = test system: PPARg:RXRa DBDmut IVT, anti-RXR (DBD mutation: RXRa K156A/R161A, NR concentration 270 nM, RXRa partner concentration 90 nM)
In short: (§1)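 Ligand-free nuclear receptor dimers were applied to custom Agilent 4×180K protein-binding microarrays whose double-stranded probes carried direct-repeat seeds, single-nucleotide variants, half-site ablations and random human genomic background sequences in 34-nt variable regions. Incubation lasted 1 h. Binding z-scores were computed against the random background probes from regression-normalized fluorescence.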

[2] = test system: PPARg:RXRa IVT, anti-PPARg (NR concentration 270 nM, RXRa partner concentration 90 nM)
In short: as §1

[3] = test system: PPARg DBDmut:RXRa IVT, anti-PPARg (DBD mutation: PPARg1 K132A/R137A, NR concentration 270 nM, RXRa partner concentration 90 nM)
In short: as §1

[4] = test system: PPARg DBDmut IVT, anti-PPARg (DBD mutation: PPARg1 K132A/R137A, NR concentration 270 nM)
In short: as §1

[5] = test system: PPARg homodimer (NR concentration 180 nM)
In short: as §1

[6] = test system: PXR:RXRa (NR concentration 270 nM, RXRa partner concentration 90 nM)
In short: as §1

[7] = test system: PXR homodimer (NR concentration 270 nM)
In short: as §1

[8] = test system: RARa:RXR (NR concentration 270 nM, RXRa partner concentration 90 nM)
In short: as §1

[9] = test system: RARa homodimer (NR concentration 270 nM)
In short: as §1

[10] = test system: RARb:RXRa (NR concentration 270 nM, RXRa partner concentration 90 nM)
In short: as §1

Sequence	PBM binding z-score [1]	PBM binding z-score [2]	PBM binding z-score [3]	PBM binding z-score [4]	PBM binding z-score [5]	PBM binding z-score [6]	PBM binding z-score [7]	PBM binding z-score [8]	PBM binding z-score [9]	PBM binding z-score [10]
TCGAGTAGGTGAGGGGCATTCAGAATGGCGTCGA	3.64	3.75	-0.208	0.0293	0.149	0.21	-0.342	-0.0572	-0.832	0.965
CCTGCAAGGTCATGGTCAGCTAATCTACAGTATG	2.84	3.3	1.03	1.64	3.29	4.62	0.377	5.57	1.03	5.04
CAACCTAGGTCAAGAGGTCAAAGTCCGCTTCCCG	4.75	5.45	0.0311	-0.16	5.72	6.26	2.37	7.74	2.15	5.42
CCTTACGCGTCACTCCAGGTTATAGCATCGGAGT	0.0955	0.368	0.286	1	1.16	0.484	0.825	0.345	0.837	0.333
ATCGAAAGGTCGTGAGGTGAATATACAGAAAGGC	0.388	2.93	1.73	0.704	2.17	3.53	0.656	4.96	1.14	4.12
CCTAGGAGGCCAGGGTCACTCAAGCATTTCGCTT	0.19	1.11	-0.773	-1.85	1.09	2.28	-0.346	2.55	-0.732	2.67
ACTTACCGGTCAACGAGGTTATAGCACGCGTATA	1.22	1.9	0.959	1.45	1.88	2.33	1.42	2.38	1.15	3.08
CCTGCTCGGTCATGGTCAGCTAATCTACAGTATG	0.829	0.464	-0.762	-0.953	-0.491	-0.351	-0.822	-0.293	-0.596	2.46
AGTCAAAGTTCATCTAGGTGACGTAAGATATGCT	1.67	4.74	1.64	1.41	3.65	4.98	6.85	3.75	1.44	4.8
TCTAGCAGGCCAGAGGGTCACTGAAGAGGTACGG	1.24	0.963	-0.7	-1.2	0.503	1.53	-0.448	2.29	-0.0509	2.34
AGAACGAGGTTACCAAAGATCAGGGAAACGCTTG	2.75	2.7	0.297	0.837	0.438	1.41	-0.605	1.66	-0.278	2.02
ACTCGGAGGACACAGGTCAGAGCTACGCCAGTGA	0.556	1.45	-0.673	0.431	1.35	1.09	-0.155	1.8	0.347	2.89
CAGCCTAGGTCAGAGCCAGTATAGGAGGAACGTT	1.93	1.53	-0.412	-1	0.951	0.261	-0.164	0.723	0.33	3.08
CTACCAGGGTGAACAAGGTCGTTGATTACTATTC	1.3	1.86	0.284	-0.282	1.61	3.12	0.95	2.67	-0.135	1.42
ACTATTGGTTGAGACGAGGGCAACCGATAGGTTG	-0.0898	0.516	0.379	0.283	0.821	1.5	0.199	1.1	0.274	1.07
AATACAGGGTCACTAGGCAAGAGTAGGTACGAAT	3.19	4.81	1.06	0.858	2.63	3.06	0.322	4.1	1.16	4.13
ATCTCTAGGTAACCAGTTCAGTGAAAGAGAGGAC	3.36	3.09	0.836	0.902	1.06	1.19	1.26	1.04	1.15	0.835
TAGCCTAGGTCATTCAGGGGCCCGTATAGAAAGC	1.73	2.64	0.467	0.786	1.25	2.01	-0.334	2.84	-0.527	3.47
CGTCCAAGGTCAATGCTAGGTCAGTTAAAGCATT	3.07	3.94	0.0858	0.055	4.36	4.89	1.22	5.78	1.02	5.21
AGAATGAGCTTACCAAAGATCAGGGAAACGCTTG	-0.815	-0.433	-0.258	-0.198	-0.572	-0.428	-0.462	-0.0887	-0.255	-0.501
CAAACTAGGTCACCGGAAGGGCAAAGTCCGCATG	8.45	8.73	1.66	1.37	1.44	3.29	0.241	3.92	0.698	4.47
ATATGTAGGTTACATCCTGGTCATTCAGGCTATG	7.08	7.21	2.2	2.23	0.657	0.747	0.205	1.05	0.992	1.11
AGATCGAGGGCACGCTGAGTTGATAGCAGAGTAG	3.66	3.58	1.3	0.665	-0.311	1.31	0.0547	0.734	-0.531	2.42
GCTTACGGCTCAAAGGTTATAGCATGAATAGAAT	-0.386	0.149	-0.0168	0.142	0.0753	1.47	-0.195	2.06	0.137	1.21
CCCTACGGGTCACGAGGTTATAGCACGACGAGCG	2.05	4.19	0.401	0.144	2.51	4.57	0.609	5.9	1.28	4.36

Sequence	PBM binding z-score [1]	PBM binding z-score [2]	PBM binding z-score [3]	PBM binding z-score [4]	PBM binding z-score [5]	PBM binding z-score [6]	PBM binding z-score [7]	PBM binding z-score [8]	PBM binding z-score [9]	PBM binding z-score [10]
ACTCGTTGGTCAGCTGAGGTCACACACAATTCGG	0.747	2.05	-0.129	0.631	3.13	5.42	1.8	4.47	1.77	3.58
CATACAGGGTCAGCTAGGCCAGAATAGGGACGGC	0.915	2.41	0.965	0.203	0.999	2.22	0.0161	2.91	0.818	4.16
ACTTACGGGTCAACGAGGTTCTAGCACGCGTATA	3.33	3.8	1.11	0.889	2.64	4.32	0.435	4.17	0.866	4.12
TCTTGTAGATCAACAGGAGGGTAAGAAAGATCGA	1.73	0.871	0.452	0.0976	-0.361	0.00133	-0.381	-0.112	0.0256	0.107
GCATATAGGTACTACAAGGTGAAAGTCCGATTGT	1.67	1.24	0.887	0.583	0.651	0.2	-0.351	1.36	-0.147	0.285
CGCACTAGGTCAGAACAGGACAGTGAAGGATGAT	7.11	7.1	0.649	0.931	1.4	1.07	0.443	1.39	0.474	3.02
TCATATAGGTAAAAGGTGAAAGACGGTGTGGTAA	5.58	5.42	1.69	1.75	3.5	1.66	0.734	3.13	1.65	1.91
CCTACTGGGCCAAAAGGGTCATTGATGCCGATAA	4.13	3.9	-0.517	-1.13	2.18	3.16	0.631	3.57	-0.0364	2.74
CGTCCAAGGTCATAGGAGGCCAGTGAAGACAGAT	2.81	3.75	0.813	0.508	2.54	5.33	1.53	4.52	0.617	5
ATCTCTAGGTAAAGATAGTTCATTGAATGCAAAT	1.7	1.76	1.3	1.29	0.829	2.33	1.98	1.25	1.34	1.06
TCATATAGGTAAATGCTAGGCGAAAGTCCGATCT	3.99	1.93	1.19	0.583	0.561	0.4	0.459	0.458	0.728	0.249
ATCTCTAGGTAACAAGTTCCGTGAAAGAGAGGAC	3.05	2.66	0.253	1.32	0.831	-0.111	0.636	0.015	0.906	0.274
AGAACGAGGGCAATCAGTTGATAGCACGGGTGGC	3.4	3.01	0.487	-0.148	-0.207	1.03	1.55	0.384	-0.0136	2.09
ATCTCTAGGTAAGACTCAGTTCAGTAAAGAACGC	1.94	1.31	0.584	0.972	0.82	1.24	1.74	0.263	1.3	0.396
ATCGAAAGGTTGAAGGTGAGTATACCCACCCGAA	-0.526	0.764	0.619	0.928	0.699	1.06	-0.0881	1.79	0.177	1.66
CGAACTAGGTCATTGACAGGACAGTGCATAGTAA	7.99	8.21	2.11	0.779	1.71	1.76	0.634	2.28	0.279	3.66
GCCGCTAGGTCAGGTTGGTCAGCTAACGGGTACG	2.34	1.64	-0.905	-1.32	0.576	0.356	-0.526	0.716	-0.74	3.27
TAGCCTAGGTCGTGGGCCAGTATACCACGCGAAC	-0.693	0.595	-0.359	-1.24	-0.437	-0.344	-0.949	0.14	-0.754	1.19
GCTGCTAGGTCAGGCTGGTCAGCTAACGGGTACG	3.75	2.35	-1.05	-1.02	-0.17	-0.0298	-0.747	0.0805	-0.715	3.35
TCATATAGGTAAAGAGGTGAAAGTCCGTAAGTTA	4.95	5.26	1.1	0.188	1.78	1.23	0.825	1.76	1	1.65
ACAGACAGGTGAGTGATGGTAACTCAGCTGGACG	0.622	0.347	-0.278	-0.268	0.364	-0.415	-0.0348	-0.241	0.249	0.377
GTACCAAGGTGAACAGGTCGTTGATGAGTAGGCG	1.79	3	-0.0563	-0.667	0.811	0.437	-0.13	1.38	-0.00415	2.09
CGAACGAGGGCATGAGTTGATAGCTAATGCCGAT	2.71	2.2	0.229	-0.661	0.249	0.689	0.178	0.401	0.0358	2.08
GCTATGAGTTGAAAGGGCAACCGAATGATTCTCG	0.245	0.754	0.0157	-0.588	0.982	1.62	-0.0077	2.66	0.195	2.45
